Experimental data from PubChem BioAssay (NCI).
About 83,000 compounds went through this panel and 20% of them were active in at least one assay; those are over-represented in the sample as a whole.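 Note: values are percent growth. 100 is the growth of untreated cells, values between 100 and 0 indicate rising inhibition; between -100 and 0 indicates cell death.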 Active and inactive are the calls of the source. Rule for the calls: active = growth percent below 10; inactive = the rest.

Legend:
Experiment in all cases: NCI-60 one-dose screen, 48 h (100 = growth as untreated, 0 = no growth, -100 = all killed)
Settings in all cases: 10 µM unless noted
[1] = test system: HCT-15 colon
[2] = test system: HT29 colon
[3] = test system: SNB-75 CNS
[4] = test system: SNB-19 CNS
[5] = test system: U251 CNS
[6] = test system: PC-3 prostate
[7] = test system: SK-MEL-5 melanoma
[8] = test system: UACC-62 melanoma
[9] = test system: LOX IMVI melanoma
[10] = test system: SK-MEL-28 melanoma

Measured: growth

CS(=O)(=O)Nc1cc(-c2ccc3ncnc(Nc4ccc5c(cnn5Cc5ccc(F)cc5)c4)c3c2)cnc1Cl
active: [3] -10.1%
inactive: [1] 82.1% | [2] 53.3% | [4] 47% | [5] 37.2% | [6] 38.2% | [7] 13.9% | [8] 21% | [9] 18.3% | [10] 16.7%

COc1ccc(Nc2nc(-c3cc(O)c(C)c(C)c3O)cs2)cc1
inactive: [1] 50.4% | [2] 105% | [3] 78.8% | [4] 102% | [5] 70.2% | [6] 43.9% | [7] 82.3% | [8] 68.9% | [9] 61.5% | [10] 99.5%

CCC(C)N(CCNc1cc(OC)cc2cccnc12)CC(C)C (stereo not given)
inactive: [1] 71.7% | [2] 73.7% | [3] 109% | [4] 94.3% | [5] 99.4% | [6] 83.5% | [7] 103% | [8] 88.9% | [9] 76.9% | [10] 109%

O=C(O)c1cn(C2CC2)c2cc(N3CCN(C(=O)N(c4ccccc4)c4nc(-c5ccccc5)cs4)CC3)c(F)cc2c1=O
active: [1] 6.28% | [2] 4.23% | [3] -9.1% | [6] 8.6% | [7] -61.3% | [8] -4% | [9] -23.6%
inactive: [4] 15.7% | [5] 12.6% | [10] 36.1%

CSc1nnc(-c2cc3c([nH]c4ccccc43)c(-c3cccc(O)c3)n2)n1-c1ccccc1
active: [3] 5.14%
inactive: [1] 26.7% | [2] 41.3% | [4] 38.6% | [5] 32.3% | [6] 29.9% | [7] 19.9% | [8] 42.3% | [9] 33.1% | [10] 36.2%

COc1ccc2c(c1OC)CO[C@@H]2[C@H]1c2c(cc3c(c2OC)OCO3)CCN1S(=O)(=O)c1cn(C)cn1
active: [5] 9.29%
inactive: [1] 13.5% | [2] 16.9% | [3] 27.7% | [4] 33.2% | [6] 24% | [7] 23.4% | [8] 27.6% | [9] 38% | [10] 55.3%

O=C1/C=C/[C@@H](O)[C@@H]2C[C@@H](O)C[C@H]2/C=C/CCC[C@H](CCc2ccccc2)O1
active: [2] 3.12% | [7] -92.9% | [9] -59.1% | [10] -2.32%
inactive: [1] 11% | [3] 28.9% | [4] 31.4% | [5] 20.1% | [6] 16.7% | [8] 23.7%

Nc1n[nH]c2cccc(C#Cc3cccc(NC(=O)c4cc(F)cc(C(F)(F)F)c4)c3)c12
inactive: [1] 74.4% | [2] 48.3% | [3] 98.6% | [4] 104% | [5] 93.7% | [6] 64.1% | [7] 71.7% | [8] 48.1% | [9] 37% | [10] 66.8%

C=CCN=c1sc2c(n1NC(=O)c1cc3ccc1CCc1ccc(cc1)CC3)C(=O)c1ccccc1C2=O
active: [1] -68.3% | [3] -94.6% | [4] 4.59% | [5] 0.221% | [6] 0.37% | [7] -98.5% | [8] -36% | [9] -80.3% | [10] -35.4%
inactive: [2] 26.1%

CS(=O)(=O)Nc1cc(-c2ccc3ncnc(Nc4ccc5c(cnn5Cc5cccc(F)c5)c4)c3c2)cnc1Cl
inactive: [1] 46.9% | [4] 22.2% | [6] 10.9%
active: [2] 5.83% | [3] -13.9% | [5] 9.46% | [7] -68.3% | [8] -8.95% | [9] -44.8% | [10] -12.6%

O=C(Nc1ccc(Oc2cccc(F)c2)c(Cl)c1)c1cccnc1
inactive: [1] 29.9% | [2] 12.7% | [4] 42.6% | [5] 32.5% | [6] 24.6% | [8] 31.2% | [9] 52.8% | [10] 54%
active: [3] 7.85% | [7] -24%

CC(=O)n1nc(C(=O)OC(C)(C)c2ccccc2)c2ccccc21
inactive: [1] 101% | [2] 97.5% | [3] 80.8% | [4] 95.7% | [5] 98.6% | [6] 92.3% | [7] 96.9% | [8] 93% | [9] 91.2% | [10] 90.4%

Cc1cc(N2CCN(CCNc3ccnc4cc(Cl)ccc34)CC2)nc(N2CCOCC2)n1
inactive: [1] 27.4% | [2] 20.7% | [3] 88.3% | [4] 89.9% | [5] 64.5% | [6] 65.1% | [7] 25.4% | [8] 60.2% | [9] 13.7% | [10] 77.5%

Cn1ccnc1C(=O)/C=C/c1ccc(C(=O)Nc2ccc(Cl)cc2)cc1
inactive: [7] 32.3% | [8] 16.6% | [10] 62.4%
active: [1] -13.2% | [2] 2.78% | [3] -3.04% | [4] -3% | [5] -50.1% | [6] -6.8% | [9] -84.8%

COc1ccc(C(=O)c2cc3c(N)c(C(=O)Nc4ccc(C)cc4)sc3nc2C)cc1
inactive: [1] 11.5% | [4] 28.9% | [5] 19.2% | [6] 25.1% | [8] 30.6% | [9] 39.2% | [10] 54%
active: [2] 9.18% | [3] -2.41% | [7] 6.93%

O=C(/C=C/c1ccccc1)Nc1ncc(Cc2ccccc2Cl)s1
active: [2] 6.09%
inactive: [1] 16% | [3] 15.8% | [4] 30.5% | [5] 27.2% | [6] 25.8% | [7] 34.3% | [8] 34.1% | [9] 21.3% | [10] 55.7%

Clc1cc(Cl)c(Cl)c(-c2nnc(SCc3ccncc3Br)o2)c1
inactive: [1] 112% | [2] 102% | [3] 84.4% | [4] 102% | [5] 90.3% | [6] 92.4% | [7] 81.8% | [8] 89.7% | [9] 95% | [10] 94.4%

O=C(CSC(=S)n1cnnc1)NC(=O)c1ccccc1
inactive: [1] 107% | [2] 104% | [3] 95% | [4] 109% | [5] 116% | [6] 102% | [7] 109% | [8] 110% | [9] 97% | [10] 113%

COc1cc(-c2nc3sccn3c2-c2ccnc(NCCNS(=O)(=O)c3ccccc3)n2)ccc1F
inactive: [1] 52.1% | [2] 24.6% | [3] 59.4% | [4] 67.6% | [5] 61% | [6] 30.9% | [7] 19% | [8] 25.8% | [9] 41.4% | [10] 63.7%

CCOC(=O)C1=C(C)NC(=O)NC1c1c(Cl)n(CCCl)c2ccccc12 (stereo not given)
inactive: [1] 99.6% | [2] 107% | [3] 85.4% | [4] 100% | [5] 94.4% | [6] 91.7% | [7] 102% | [8] 85.4% | [9] 92.6% | [10] 108%

Clc1cccc(Nc2ncnc3ccc(-c4cnc5[nH]ccc5c4)cc23)c1
inactive: [1] 69.4% | [2] 54.1% | [3] 84.7% | [4] 82.3% | [5] 72.9% | [6] 70.5% | [7] 75.4% | [8] 90.2% | [9] 86.2% | [10] 96%

C=CCOC(=O)Nc1cccn([C@H](Cc2ccccc2)C(=O)NCCC(C)C)c1=O
inactive: [1] 111% | [2] 99.7% | [3] 91.1% | [4] 85.9% | [5] 101% | [6] 92.3% | [7] 102% | [8] 97.1% | [9] 90.8% | [10] 97.6%

CC(C)c1ccc(C(=O)Nc2sc3c(c2C(N)=O)CCC(=O)C3)cc1
active: [1] -15.7% | [2] 5.66% | [3] -88.2% | [5] -3.68% | [6] -44.7% | [7] -62.8% | [8] -35.7% | [9] 4.43% | [10] 7.57%
inactive: [4] 13%

Nc1cc(C(=O)NC[C@H]2CN(c3ccc(N4CCC(C(=O)O)CC4)cc3)C(=O)O2)ccc1Cl
inactive: [1] 102% | [2] 104% | [3] 84.8% | [4] 98.7% | [5] 103% | [6] 101% | [7] 103% | [8] 95.8% | [9] 97% | [10] 109%

CCCCn1c(=O)[nH]c(N)c([C@@H]2c3c([nH]c(=O)n(CCCC)c3=O)Oc3ccc4ccccc4c32)c1=O
active: [1] 6.62% | [2] -44.2% | [5] -20.7% | [9] -76.2%
inactive: [3] 87.1% | [4] 64.2% | [6] 24.4% | [7] 67% | [8] 80.1% | [10] 44%

COc1cc(-c2cncn2-c2ccc(-c3nc4ccc(F)cc4s3)cc2)ccc1F
inactive: [1] 30.5% | [2] 30.8% | [3] 127% | [4] 86.7% | [5] 83% | [6] 107% | [7] 68.7% | [8] 84.8% | [9] 86.7% | [10] 95.9%

CC(C)(Sc1cc(C(C)(C)C)c(O)c(C(C)(C)C)c1)Sc1cc(C(C)(C)C)c(OC(=O)CCCC(=O)O)c(C(C)(C)C)c1
inactive: [1] 27.8% | [2] 40.8% | [3] 112% | [4] 57.1% | [5] 47.1% | [6] 33.9% | [7] 54.1% | [8] 26.1% | [9] 59% | [10] 70.6%
